In ChEMBL document CHEMBL1961873, “Compounds: GSK PKIS; Assays: Nanosyn kinase panel” (2012):

Experiments:
[1] = target: T1, Inhibitor of nuclear factor kappa-B kinase subunit epsilon (Homo sapiens) (UniProt Q14164); conditions: at 1 µM;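 further: reported values are averaged percent inhibition figures against human IKKε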
T1 sequence (whole entry): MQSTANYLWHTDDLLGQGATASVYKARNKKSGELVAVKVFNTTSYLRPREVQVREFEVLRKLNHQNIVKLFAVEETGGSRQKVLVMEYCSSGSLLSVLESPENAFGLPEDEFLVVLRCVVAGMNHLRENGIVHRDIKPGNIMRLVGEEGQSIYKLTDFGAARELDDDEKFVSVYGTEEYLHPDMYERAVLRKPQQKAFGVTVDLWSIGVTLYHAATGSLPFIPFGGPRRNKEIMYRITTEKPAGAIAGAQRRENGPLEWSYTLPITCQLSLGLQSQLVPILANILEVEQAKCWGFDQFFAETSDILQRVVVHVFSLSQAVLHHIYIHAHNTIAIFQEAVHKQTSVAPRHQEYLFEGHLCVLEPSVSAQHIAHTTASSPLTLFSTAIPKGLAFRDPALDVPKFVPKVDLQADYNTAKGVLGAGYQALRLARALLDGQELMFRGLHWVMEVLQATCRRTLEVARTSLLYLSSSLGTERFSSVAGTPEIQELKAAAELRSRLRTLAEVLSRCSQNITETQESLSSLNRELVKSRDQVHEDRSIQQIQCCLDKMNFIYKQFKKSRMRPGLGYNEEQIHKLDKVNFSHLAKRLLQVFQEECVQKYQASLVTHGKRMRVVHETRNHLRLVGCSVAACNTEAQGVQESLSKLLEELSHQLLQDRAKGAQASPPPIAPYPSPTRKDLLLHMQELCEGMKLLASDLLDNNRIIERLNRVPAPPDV

[2] = target: T2, Serine/threonine-protein kinase Nek1 (Homo sapiens) (UniProt Q96PY6); conditions: at 0.1 µM
T2 sequence (whole entry): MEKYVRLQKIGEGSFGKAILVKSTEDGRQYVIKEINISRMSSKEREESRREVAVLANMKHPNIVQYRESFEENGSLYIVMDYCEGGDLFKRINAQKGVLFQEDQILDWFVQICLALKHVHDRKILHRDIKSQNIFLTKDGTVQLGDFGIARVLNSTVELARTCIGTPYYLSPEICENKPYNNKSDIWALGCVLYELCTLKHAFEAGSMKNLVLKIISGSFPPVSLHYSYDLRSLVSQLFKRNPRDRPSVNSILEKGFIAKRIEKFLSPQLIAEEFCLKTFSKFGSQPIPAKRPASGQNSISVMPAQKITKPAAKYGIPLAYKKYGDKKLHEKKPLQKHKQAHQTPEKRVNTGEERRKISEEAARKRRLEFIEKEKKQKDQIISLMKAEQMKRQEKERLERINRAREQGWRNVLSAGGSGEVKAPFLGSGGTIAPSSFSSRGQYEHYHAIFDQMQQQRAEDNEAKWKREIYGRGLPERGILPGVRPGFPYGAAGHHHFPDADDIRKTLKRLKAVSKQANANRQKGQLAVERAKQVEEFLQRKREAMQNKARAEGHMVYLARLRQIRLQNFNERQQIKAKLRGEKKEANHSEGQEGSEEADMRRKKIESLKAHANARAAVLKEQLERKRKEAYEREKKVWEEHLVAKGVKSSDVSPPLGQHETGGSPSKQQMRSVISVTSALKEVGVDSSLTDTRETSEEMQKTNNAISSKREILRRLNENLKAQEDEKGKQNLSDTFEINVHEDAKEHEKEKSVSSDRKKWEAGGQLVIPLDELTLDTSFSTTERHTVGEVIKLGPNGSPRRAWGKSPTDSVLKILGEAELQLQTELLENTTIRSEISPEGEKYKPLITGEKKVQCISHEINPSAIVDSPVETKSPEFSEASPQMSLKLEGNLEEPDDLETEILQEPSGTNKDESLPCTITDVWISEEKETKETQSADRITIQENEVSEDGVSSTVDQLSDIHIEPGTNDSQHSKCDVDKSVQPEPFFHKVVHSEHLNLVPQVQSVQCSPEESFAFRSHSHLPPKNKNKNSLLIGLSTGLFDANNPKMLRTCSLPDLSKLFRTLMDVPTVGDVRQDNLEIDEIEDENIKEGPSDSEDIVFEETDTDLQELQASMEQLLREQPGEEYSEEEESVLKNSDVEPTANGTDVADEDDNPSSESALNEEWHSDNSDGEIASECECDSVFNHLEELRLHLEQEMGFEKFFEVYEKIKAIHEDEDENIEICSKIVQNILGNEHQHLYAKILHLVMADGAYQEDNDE

[3] = target: T2, Serine/threonine-protein kinase Nek1 (Homo sapiens); conditions: at 1 µM
[4] = target: T3, Serine/threonine-protein kinase Nek2 (Homo sapiens) (UniProt P51955); conditions: at 0.1 µM
T3 sequence (whole entry): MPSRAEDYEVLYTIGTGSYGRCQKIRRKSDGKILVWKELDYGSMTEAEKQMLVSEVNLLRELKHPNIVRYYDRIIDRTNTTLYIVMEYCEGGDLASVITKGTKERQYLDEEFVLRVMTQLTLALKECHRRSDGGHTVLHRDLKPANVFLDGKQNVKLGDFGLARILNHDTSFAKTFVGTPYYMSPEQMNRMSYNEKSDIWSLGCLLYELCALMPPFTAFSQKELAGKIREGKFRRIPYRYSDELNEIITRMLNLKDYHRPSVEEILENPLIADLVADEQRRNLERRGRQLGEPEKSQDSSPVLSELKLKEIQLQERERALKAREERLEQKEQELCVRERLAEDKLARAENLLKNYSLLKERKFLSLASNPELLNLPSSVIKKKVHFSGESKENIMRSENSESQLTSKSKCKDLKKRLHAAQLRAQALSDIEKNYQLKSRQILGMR

[5] = target: T3, Serine/threonine-protein kinase Nek2 (Homo sapiens); conditions: at 1 µM
[6] = target: Serine/threonine-protein kinase Nek6 (Homo sapiens) (UniProt Q9HC98); conditions: at 0.1 µM
[7] = target: Serine/threonine-protein kinase Nek6 (Homo sapiens) (UniProt Q9HC98); conditions: at 1 µM
[8] = target: Serine/threonine-protein kinase Nek7 (Homo sapiens) (UniProt Q8TDX7); conditions: at 0.1 µM
[9] = target: Serine/threonine-protein kinase Nek7 (Homo sapiens) (UniProt Q8TDX7); conditions: at 1 µM
[10] = target: T4, Serine/threonine-protein kinase Nek9 (Homo sapiens) (UniProt Q8TD19); conditions: at 0.1 µM
T4 sequence (whole entry): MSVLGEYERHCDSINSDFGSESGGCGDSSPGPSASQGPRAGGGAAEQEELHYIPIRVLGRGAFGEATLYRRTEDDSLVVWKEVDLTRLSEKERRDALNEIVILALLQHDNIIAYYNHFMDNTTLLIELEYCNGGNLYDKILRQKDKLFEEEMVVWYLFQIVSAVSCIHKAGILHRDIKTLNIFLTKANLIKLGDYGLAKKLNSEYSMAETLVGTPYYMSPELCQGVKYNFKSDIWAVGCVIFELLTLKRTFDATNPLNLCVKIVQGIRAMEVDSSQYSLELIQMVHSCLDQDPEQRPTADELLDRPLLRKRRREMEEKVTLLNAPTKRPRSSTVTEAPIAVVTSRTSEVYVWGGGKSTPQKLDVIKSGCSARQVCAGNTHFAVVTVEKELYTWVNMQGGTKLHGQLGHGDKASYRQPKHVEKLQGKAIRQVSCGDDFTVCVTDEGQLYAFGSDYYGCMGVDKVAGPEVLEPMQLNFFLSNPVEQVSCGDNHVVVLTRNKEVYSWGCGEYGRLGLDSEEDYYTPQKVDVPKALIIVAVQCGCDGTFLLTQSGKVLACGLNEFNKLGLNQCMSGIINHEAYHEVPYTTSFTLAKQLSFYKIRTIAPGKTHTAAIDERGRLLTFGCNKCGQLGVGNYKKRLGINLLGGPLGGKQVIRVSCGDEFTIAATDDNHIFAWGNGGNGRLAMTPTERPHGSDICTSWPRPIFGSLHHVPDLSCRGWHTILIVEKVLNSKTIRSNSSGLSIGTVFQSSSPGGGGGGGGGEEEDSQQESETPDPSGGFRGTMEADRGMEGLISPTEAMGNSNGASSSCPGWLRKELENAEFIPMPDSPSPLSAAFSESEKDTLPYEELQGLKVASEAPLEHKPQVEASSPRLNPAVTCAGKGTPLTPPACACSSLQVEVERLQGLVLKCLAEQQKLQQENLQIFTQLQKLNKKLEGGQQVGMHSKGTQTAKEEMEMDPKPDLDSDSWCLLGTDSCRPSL

[11] = target: T4, Serine/threonine-protein kinase Nek9 (Homo sapiens); conditions: at 1 µM
[12] = target: Serine/threonine-protein kinase PLK1 (Homo sapiens) (UniProt P53350); conditions: at 0.1 µM
[13] = target: Serine/threonine-protein kinase PLK1 (Homo sapiens) (UniProt P53350); conditions: at 1 µM
[14] = target: T5, Dual specificity protein kinase TTK (Homo sapiens) (UniProt P33981); conditions: at 0.1 µM
T5 sequence (whole entry): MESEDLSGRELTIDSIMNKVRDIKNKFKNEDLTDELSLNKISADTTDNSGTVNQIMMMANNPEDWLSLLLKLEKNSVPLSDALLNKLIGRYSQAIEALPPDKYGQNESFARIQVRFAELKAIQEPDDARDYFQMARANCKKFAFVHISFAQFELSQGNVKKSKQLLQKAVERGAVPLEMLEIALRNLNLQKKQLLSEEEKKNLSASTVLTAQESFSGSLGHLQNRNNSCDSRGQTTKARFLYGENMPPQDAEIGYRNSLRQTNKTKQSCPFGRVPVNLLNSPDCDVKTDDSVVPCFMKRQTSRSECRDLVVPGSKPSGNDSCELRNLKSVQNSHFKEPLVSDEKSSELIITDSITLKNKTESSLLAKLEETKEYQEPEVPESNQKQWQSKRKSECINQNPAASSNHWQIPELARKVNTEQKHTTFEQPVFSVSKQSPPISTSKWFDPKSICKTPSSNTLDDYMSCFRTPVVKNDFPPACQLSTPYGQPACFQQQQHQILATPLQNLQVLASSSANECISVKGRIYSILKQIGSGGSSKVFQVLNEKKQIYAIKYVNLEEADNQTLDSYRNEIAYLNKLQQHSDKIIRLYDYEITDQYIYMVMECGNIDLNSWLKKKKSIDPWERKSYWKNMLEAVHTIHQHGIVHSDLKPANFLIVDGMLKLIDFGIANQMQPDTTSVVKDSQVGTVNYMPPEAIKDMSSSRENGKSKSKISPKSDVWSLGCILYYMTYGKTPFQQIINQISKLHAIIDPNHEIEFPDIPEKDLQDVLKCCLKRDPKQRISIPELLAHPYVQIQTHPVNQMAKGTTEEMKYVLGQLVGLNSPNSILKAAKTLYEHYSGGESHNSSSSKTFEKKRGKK

[15] = system: T6, Receptor-type tyrosine-protein kinase FLT3 (Homo sapiens), P36888 [D835Y]; conditions: at 1 µM
T6 sequence (whole entry): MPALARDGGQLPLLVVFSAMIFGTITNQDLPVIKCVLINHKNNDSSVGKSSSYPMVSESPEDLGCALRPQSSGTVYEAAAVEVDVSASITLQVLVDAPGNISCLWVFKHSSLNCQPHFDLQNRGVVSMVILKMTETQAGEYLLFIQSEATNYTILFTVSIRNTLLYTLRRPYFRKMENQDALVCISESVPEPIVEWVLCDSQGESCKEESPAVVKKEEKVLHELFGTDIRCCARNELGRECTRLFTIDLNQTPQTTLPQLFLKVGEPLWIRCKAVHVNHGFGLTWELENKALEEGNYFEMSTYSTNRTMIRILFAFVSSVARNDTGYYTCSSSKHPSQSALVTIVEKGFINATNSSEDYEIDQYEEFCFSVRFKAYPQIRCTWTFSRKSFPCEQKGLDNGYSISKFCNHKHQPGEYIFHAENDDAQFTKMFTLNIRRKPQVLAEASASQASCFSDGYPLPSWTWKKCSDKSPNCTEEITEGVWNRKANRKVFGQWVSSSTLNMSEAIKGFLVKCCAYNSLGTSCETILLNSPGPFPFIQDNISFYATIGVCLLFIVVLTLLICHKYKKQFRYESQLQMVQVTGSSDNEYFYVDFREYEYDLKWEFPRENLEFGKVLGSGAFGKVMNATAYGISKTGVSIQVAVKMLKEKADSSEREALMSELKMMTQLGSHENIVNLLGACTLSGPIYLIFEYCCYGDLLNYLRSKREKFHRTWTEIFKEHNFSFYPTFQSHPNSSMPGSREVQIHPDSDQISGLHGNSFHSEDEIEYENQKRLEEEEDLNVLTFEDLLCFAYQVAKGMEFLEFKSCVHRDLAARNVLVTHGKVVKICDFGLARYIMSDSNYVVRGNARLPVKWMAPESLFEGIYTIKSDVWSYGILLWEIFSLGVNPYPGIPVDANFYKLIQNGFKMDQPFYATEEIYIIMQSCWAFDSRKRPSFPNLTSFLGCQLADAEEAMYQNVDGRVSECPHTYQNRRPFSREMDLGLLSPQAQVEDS

[16] = target: Vascular endothelial growth factor receptor 3 (Homo sapiens) (UniProt P35916); conditions: at 0.1 µM
[17] = target: Vascular endothelial growth factor receptor 3 (Homo sapiens) (UniProt P35916); conditions: at 1 µM
[18] = target: Macrophage colony-stimulating factor 1 receptor (Homo sapiens) (UniProt P07333); conditions: at 0.1 µM
[19] = target: Macrophage colony-stimulating factor 1 receptor (Homo sapiens) (UniProt P07333); conditions: at 1 µM
[20] = target: Tyrosine-protein kinase Fyn (Homo sapiens) (UniProt P06241); conditions: at 0.1 µM
Tyrosine-protein kinase Fyn (Homo sapiens), sequence (P06241 2-537 limits assumed): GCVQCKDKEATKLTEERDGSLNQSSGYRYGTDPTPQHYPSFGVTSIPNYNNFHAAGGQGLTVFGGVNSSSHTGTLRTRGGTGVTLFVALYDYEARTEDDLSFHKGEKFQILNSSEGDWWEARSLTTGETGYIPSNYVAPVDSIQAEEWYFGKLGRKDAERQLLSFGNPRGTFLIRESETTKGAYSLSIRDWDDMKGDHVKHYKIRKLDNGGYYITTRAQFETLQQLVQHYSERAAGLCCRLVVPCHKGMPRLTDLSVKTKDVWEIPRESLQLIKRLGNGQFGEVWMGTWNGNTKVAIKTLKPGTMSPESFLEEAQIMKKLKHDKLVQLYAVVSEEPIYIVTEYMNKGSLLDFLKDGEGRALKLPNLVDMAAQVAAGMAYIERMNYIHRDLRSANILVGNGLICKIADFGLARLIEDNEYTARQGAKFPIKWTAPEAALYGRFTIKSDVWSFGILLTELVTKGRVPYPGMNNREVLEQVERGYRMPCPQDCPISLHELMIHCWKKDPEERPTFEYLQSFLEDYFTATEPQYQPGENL

Macrophage colony-stimulating factor 1 receptor (Homo sapiens), sequence (P07333 whole entry): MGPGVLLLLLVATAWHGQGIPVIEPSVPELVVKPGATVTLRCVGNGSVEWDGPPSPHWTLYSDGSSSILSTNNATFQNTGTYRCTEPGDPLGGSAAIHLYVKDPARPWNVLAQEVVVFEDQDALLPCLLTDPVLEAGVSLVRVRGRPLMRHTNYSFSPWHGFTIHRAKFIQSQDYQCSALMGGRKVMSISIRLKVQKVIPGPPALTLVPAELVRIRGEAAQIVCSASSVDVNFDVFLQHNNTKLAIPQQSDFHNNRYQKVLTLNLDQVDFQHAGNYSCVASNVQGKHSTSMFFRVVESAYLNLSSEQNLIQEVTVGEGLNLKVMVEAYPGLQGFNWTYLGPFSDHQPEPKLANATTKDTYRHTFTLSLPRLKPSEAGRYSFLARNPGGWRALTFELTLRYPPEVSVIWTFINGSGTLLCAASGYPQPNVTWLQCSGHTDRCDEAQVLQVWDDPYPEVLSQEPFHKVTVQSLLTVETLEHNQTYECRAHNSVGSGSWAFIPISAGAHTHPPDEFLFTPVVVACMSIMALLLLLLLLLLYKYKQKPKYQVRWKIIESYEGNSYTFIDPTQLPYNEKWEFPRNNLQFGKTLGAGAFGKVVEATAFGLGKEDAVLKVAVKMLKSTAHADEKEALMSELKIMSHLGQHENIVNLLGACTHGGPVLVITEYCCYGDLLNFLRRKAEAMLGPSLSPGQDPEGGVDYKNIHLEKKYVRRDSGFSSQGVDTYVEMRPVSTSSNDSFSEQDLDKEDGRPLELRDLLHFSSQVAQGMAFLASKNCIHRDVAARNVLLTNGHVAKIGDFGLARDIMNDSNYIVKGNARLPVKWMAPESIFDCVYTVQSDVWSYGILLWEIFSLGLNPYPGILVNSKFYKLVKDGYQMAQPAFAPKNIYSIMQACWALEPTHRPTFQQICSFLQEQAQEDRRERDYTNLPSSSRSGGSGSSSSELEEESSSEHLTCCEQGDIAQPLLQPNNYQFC
Serine/threonine-protein kinase Nek7 (Homo sapiens), sequence (Q8TDX7 whole entry, looked up): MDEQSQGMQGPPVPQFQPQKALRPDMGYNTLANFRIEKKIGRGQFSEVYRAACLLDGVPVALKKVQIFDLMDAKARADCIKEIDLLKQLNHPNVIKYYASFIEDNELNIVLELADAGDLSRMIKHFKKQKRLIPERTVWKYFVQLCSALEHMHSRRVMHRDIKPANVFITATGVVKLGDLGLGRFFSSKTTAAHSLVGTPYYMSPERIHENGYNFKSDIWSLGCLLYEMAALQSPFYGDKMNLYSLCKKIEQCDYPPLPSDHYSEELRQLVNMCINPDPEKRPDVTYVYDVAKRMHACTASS
Serine/threonine-protein kinase Nek6 (Homo sapiens), sequence (Q9HC98 whole entry): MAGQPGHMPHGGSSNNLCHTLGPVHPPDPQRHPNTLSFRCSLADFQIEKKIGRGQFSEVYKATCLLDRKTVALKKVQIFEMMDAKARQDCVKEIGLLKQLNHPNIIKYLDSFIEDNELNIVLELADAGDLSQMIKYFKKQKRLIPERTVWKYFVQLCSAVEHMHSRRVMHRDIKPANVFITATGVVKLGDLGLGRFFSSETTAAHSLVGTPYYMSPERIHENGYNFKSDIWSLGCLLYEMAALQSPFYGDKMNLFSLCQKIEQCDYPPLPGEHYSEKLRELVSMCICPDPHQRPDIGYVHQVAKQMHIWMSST
Serine/threonine-protein kinase PLK1 (Homo sapiens), sequence (P53350 whole entry): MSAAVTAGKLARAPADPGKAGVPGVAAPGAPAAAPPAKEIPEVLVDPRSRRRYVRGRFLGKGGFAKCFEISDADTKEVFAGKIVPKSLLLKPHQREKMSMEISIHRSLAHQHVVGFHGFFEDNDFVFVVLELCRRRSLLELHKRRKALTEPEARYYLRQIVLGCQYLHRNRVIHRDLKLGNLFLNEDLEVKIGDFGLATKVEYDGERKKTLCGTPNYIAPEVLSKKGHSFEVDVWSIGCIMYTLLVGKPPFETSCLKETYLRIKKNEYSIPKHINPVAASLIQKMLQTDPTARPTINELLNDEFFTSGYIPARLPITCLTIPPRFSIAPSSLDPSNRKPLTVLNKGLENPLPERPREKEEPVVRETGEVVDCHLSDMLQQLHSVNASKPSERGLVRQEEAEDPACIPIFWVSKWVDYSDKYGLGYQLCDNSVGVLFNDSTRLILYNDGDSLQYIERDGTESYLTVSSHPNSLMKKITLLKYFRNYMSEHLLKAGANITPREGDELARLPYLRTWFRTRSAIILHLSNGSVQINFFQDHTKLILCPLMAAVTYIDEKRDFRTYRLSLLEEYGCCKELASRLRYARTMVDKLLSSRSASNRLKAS
Vascular endothelial growth factor receptor 3 (Homo sapiens), sequence (P35916 whole entry): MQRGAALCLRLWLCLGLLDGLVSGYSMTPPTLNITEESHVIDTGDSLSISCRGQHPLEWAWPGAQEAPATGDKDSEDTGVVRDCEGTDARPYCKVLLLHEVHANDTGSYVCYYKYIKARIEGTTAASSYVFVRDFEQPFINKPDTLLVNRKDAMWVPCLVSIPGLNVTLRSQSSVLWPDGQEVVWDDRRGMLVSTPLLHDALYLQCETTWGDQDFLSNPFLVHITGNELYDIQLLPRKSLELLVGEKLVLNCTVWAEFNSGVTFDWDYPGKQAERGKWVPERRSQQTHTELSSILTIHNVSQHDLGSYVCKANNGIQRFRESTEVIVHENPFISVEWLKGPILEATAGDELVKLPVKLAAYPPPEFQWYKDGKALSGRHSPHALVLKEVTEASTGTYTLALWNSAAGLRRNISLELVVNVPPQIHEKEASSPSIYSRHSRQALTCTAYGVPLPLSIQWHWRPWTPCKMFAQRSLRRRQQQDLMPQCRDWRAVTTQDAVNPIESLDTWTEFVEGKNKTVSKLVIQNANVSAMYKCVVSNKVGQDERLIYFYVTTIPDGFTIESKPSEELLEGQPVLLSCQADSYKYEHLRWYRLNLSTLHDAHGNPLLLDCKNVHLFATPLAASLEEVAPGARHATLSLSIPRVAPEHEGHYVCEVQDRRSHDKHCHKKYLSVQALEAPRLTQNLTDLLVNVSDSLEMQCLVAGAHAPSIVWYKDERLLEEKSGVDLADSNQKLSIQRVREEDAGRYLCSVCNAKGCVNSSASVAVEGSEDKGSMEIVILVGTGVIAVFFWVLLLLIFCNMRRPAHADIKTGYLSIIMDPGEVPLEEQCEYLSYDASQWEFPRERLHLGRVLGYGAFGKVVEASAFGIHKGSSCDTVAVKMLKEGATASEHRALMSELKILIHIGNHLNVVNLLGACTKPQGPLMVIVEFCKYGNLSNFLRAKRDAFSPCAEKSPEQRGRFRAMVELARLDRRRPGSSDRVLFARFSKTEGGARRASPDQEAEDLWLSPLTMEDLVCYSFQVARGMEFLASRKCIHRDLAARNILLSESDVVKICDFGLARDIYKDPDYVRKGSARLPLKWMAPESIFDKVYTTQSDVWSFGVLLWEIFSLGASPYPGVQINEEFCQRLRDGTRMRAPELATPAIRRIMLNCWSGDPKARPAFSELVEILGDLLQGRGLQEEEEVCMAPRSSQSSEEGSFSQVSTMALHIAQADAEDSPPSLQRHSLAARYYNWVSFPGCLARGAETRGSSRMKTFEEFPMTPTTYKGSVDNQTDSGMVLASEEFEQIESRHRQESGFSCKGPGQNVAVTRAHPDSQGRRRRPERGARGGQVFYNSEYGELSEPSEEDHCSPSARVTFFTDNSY

Row | SMILES | inhibition [1] | inhibition [2] | inhibition [3] | inhibition [4] | inhibition [5] | inhibition [6] | inhibition [7] | inhibition [8] | inhibition [9] | inhibition [10] | inhibition [11] | inhibition [12] | inhibition [13] | inhibition [14] | inhibition [15] | inhibition [16] | inhibition [17] | inhibition [18] | inhibition [19] | inhibition [20]
1 | NCc1ccc(-n2c(-c3nonc3N)nc3cnccc32)cc1 | 11.4% | 3.18% | 3.48% | 6.17% | 7.8% | 3.51% | 3.42% | 7.27% | 7.6% | 2.32% | 6.1% | 3.75% | 3.27% | 19.4% | 6.04% | 6.13% | 7.01% | 12.5% | 49.6% | 1.24%
2 | COc1cc2ncn(-c3cc(OCCc4ccccc4)c(C(N)=O)s3)c2cc1OC | 2.69% | 1.71% | 1.3% | 2.3% | 4.49% | -0.94% | 1.69% | 3.01% | 2.45% | 1.66% | 6.63% |  |  | 1.17% | 1.07% | 1.49% | 21% | -0.81% | 4.7% | 2.91%
3 | Cc1nnc(-c2ccc(C)c(-c3ccc(C(=O)NCc4ccc(Cl)cc4)cc3)c2)o1 | 5.13% | 2.48% | 4.54% | 4.28% | 3.25% | 3.46% | 5.29% | 5.57% | 3.78% | 6.68% | 11.6% | 3.2% | 4.52% | 11.7% | -0.11% | -5.22% |  | 2.43% | 0.83% | -2.42%
